Measurements as given in PubChem BioAssay (NCI).
About 79,000 compounds went through this panel and 15% of them were active in at least one assay; those are over-represented in the sample as a whole. A number with no mark means an inactive call. Calls of active or inactive are those of the source. No stated cut-off is given here; in the data, active means growth inhibition above about 70%; inactive means the rest.

Key:
[1] = NCI Yeast Anticancer Drug Screen. Data for the rad50 strain (AID 155);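 further: 0% = growth of vehicle-only cultures of the same strain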; details: S. cerevisiae rad50 strain growth inhibition, stronger effect = higher value
Procedure, shortened: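 Genetically altered yeast (DNA repair pathway); compound treatment; growth inhibition vs vehicle ctrl.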

[2] = NCI Yeast Anticancer Drug Screen. Data for the mec2-1 strain (AID 157); details: S. cerevisiae mec2-1 strain, stronger effect = higher value
Procedure, shortened: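 mec2-1 yeast strain, carrying an alteration in DNA damage repair or cell cycle control, was exposed to compounds; growth inhibition was measured relative to vehicle-treated controls.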

[3] = NCI Yeast Anticancer Drug Screen. Data for the sgs1 mgt1 strain (AID 161);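 further: 0% = growth of cultures given vehicle only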; details: S. cerevisiae sgs1 mgt1 strain, stronger effect = higher value
Procedure, shortened: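 Compounds are added to genetically altered yeast, and growth is compared with cultures given vehicle alone to give percent inhibition.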

[4] = NCI Yeast Anticancer Drug Screen. Data for the cln2 rad14 strain (AID 165);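 further: 0% = growth equal to vehicle treated cultures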; details: S. cerevisiae cln2 rad14 strain, stronger effect = higher value
Procedure, shortened: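 Yeast carrying cln2 and rad14 alterations (cell cycle control and DNA damage repair) were exposed to compounds. Growth inhibition was measured against vehicle-treated controls.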

[5] = NCI Yeast Anticancer Drug Screen. Data for the bub3 strain (AID 167); details: S. cerevisiae bub3 mutant strain, stronger effect = higher value
Procedure, shortened: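 Yeast carrying a defined mutation is treated with each compound, and growth is compared with that of vehicle-exposed cells to give inhibition.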

[6] = NCI Yeast Anticancer Drug Screen. Data for the mlh1 rad18 strain (AID 175); details: S. cerevisiae mlh1 rad18 strain growth inhibition, stronger effect = higher value
Procedure, shortened: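 Growth inhibition of the yeast strain was measured after compound exposure and expressed relative to vehicle-treated controls. The strain carries defined defects in DNA damage repair.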

[7] = at 5.0 µM (retest, dose inferred, filed as 0.5)
[8] = at 50.0 µM (retest, dose inferred, filed as 5.0)

SMILES | growth inhibition [1, 7] | growth inhibition [1, 8] | growth inhibition ([1]; at 50.0 µM) | growth inhibition [2, 7] | growth inhibition [2, 8] | growth inhibition ([2]; at 50.0 µM) | growth inhibition [3, 7] | growth inhibition [3, 8] | growth inhibition ([3]; at 50.0 µM) | growth inhibition [4, 7] | growth inhibition [4, 8] | growth inhibition ([4]; at 50.0 µM) | growth inhibition [5, 7] | growth inhibition [5, 8] | growth inhibition ([5]; at 50.0 µM) | growth inhibition [6, 7] | growth inhibition [6, 8] | growth inhibition ([6]; at 50.0 µM)
NC(=S)Nc1ccccc1O | 6% | 43% | 50.5% | -10% | 19% | 50.9% | 6% | 15% | 40.9% | 0% | 21% | 8.25% | 17% | 72% (active) | 80.3% (active) | 14% | 46% | 59.2%
Clc1ccc(C(c2ccc(Cl)cc2)c2cncnc2)cc1 | 18% | 96% (active) | 89.8% (active) | 6% | 99% (active) | 90% (active) | 15% | 95% (active) | 89.4% (active) | 10% | 98% (active) | 89.2% (active) | 40% | 97% (active) | 84.2% (active) | 13% | 97% (active) | 86.8% (active)
CCCCCCCCCCCCCCCc1ncc(C)[nH]1 | 69% | 69% | 99.1% (active) | 72% (active) | 99% (active) | 99.4% (active) | 91% (active) | 99% (active) | 99.4% (active) | 28% | 98% (active) | 97.4% (active) | 75% (active) | 99% (active) | 99.5% (active) | 50% | 99% (active) | 99% (active)
CC1=C/C(=C\c2ccc([N+](=O)[O-])o2)C(=O)O1 | 95% (active) | 99% (active) | 99.3% (active) | 86% (active) | 99% (active) | 99.5% (active) | 93% (active) | 52% | 99.2% (active) | 97% (active) | 99% (active) | 99.3% (active) | 49% | 99% (active) | 98.8% (active) | 97% (active) | 99% (active) | 99.2% (active)
Cc1ccc2c(c1)-c1c(c3c(c4c1-c1cc(C)ccc1CC4)C(=O)OC3=O)CC2 | 14% | 72% (active) | 43.9% | 10% | 43% | 16.7% | 2% | 59% | 12.2% | 14% | 41% | 3.45% | 4% | 47% | 7.65% | 9% | 56% | 36.5%
NCc1cccc(O)c1O | 27% | 61% | 73.7% (active) | 22% | 41% | 81.1% (active) | 14% | 51% | 41.5% | 15% | 46% | 24.7% | 20% | 72% (active) | 53.6% | 28% | 44% | 24.9%
CCSc1nc2ccc(N3C(=O)C=CC3=O)cc2s1 | 88% (active) | 100% (active) | 99.7% (active) | 93% (active) | 100% (active) | 99.6% (active) | 96% (active) | 100% (active) | 99.5% (active) | 34% | 99% (active) | 99.3% (active) | 93% (active) | 99% (active) | 99.6% (active) | 98% (active) | 99% (active) | 99.3% (active)
O=C(c1ccccc1)C(Br)CCCC(Br)C(=O)c1ccccc1 (configuration not stated) | 30% | 64% | 97% (active) | 16% | 51% | 96.3% (active) | 19% | 81% (active) | 96% (active) | 15% | 32% | 67.2% | 23% | 73% (active) | 97.3% (active) | 24% | 60% | 95.5% (active)
C/C(=N\OC(=O)c1ccccc1)[N+](=O)[O-] | -50% | 98% (active) | 88.1% (active) | -6% | 100% (active) | 77.8% (active) | -11% | 99% (active) | 72% (active) | -27% | 99% (active) | 81.8% (active) | -61% | 85% (active) | 56.9% | -54% | 98% (active) | 65.4%
NC(=O)c1cccn1Cc1ccccc1SSc1ccccc1Cn1cccc1C(N)=O | 32% | 98% (active) | 89.5% (active) | 31% | 99% (active) | 95.7% (active) | 47% | 99% (active) | 94.2% (active) | 16% | 98% (active) | 90.9% (active) | 24% | 99% (active) | 92.8% (active) | 21% | 98% (active) | 94.4% (active)
O=C(O)CCSc1ncnc2nc[nH]c12 | 3% | 0% | -22.9% | 1% | -18% | -12.8% | 0% | -24% | -30.5% | -25% | -97% | 27.4% | -10% | -7% | -18.8% | -7% | -1% | -13.9%
CCCCN1C(=O)C[C@H]2[C@@H]3CCc4cc(OCCN5CCCC5)ccc4[C@H]3CC[C@]2(C)C1=O | 36% | 75% (active) | 56.9% | 30% | 53% | 55.4% | 66% | 90% (active) | 71.5% (active) | 33% | 70% (active) | 73.1% (active) | 57% | 72% (active) | 78.6% (active) | 68% | 78% (active) | 63.6%
CC(=O)Oc1c(-c2ccccc2)cc([N+](=O)[O-])cc1[N+](=O)[O-] | 13% | 93% (active) | 95.8% (active) | 19% | 93% (active) | 93.5% (active) | 31% | 88% (active) | 93.6% (active) | 17% | 59% | 74.4% (active) | 24% | 65% | 94.5% (active) | 54% | 97% (active) | 91.7% (active)
CCC(=O)C(CC)(c1ccc(OC(C)=O)cc1)c1ccc(OC(C)=O)cc1 | 13% | 82% (active) | -20.3% | 24% | 73% (active) | -1.2% | 9% | 75% (active) | 53.1% | 9% | 33% | 14.7% | 9% | 59% | 35.1% | 21% | 93% (active) | -1.85%
CC1=CC2N(C=C1)C(c1ccccc1)=NON2c1cc(C)ccn1 (configuration not stated) | -20% | -10% | 24.7% | -23% | 14% | 33% | -1% | 23% | 62.5% | -39% | 7% | 25.1% | -44% | -14% | 5.7% | -34% | 38% | 68.9%
O=C1C=C(Br)C(=O)C12CCc1ccccc12 (configuration not stated) | 99% (active) | 99% (active) | 99.7% (active) | 100% (active) | 99% (active) | 99.8% (active) | 93% (active) | 100% (active) | 99.5% (active) | 99% (active) | 99% (active) | 99.3% (active) | 99% (active) | 99% (active) | 99.6% (active) | 99% (active) | 99% (active) | 99.5% (active)
COc1ccccc1CN1CCCN(Cc2ccccc2OC)C1c1ccccc1F | 2% | -2% | 55.9% | -9% | -11% | 43.5% | 4% | 8% | 62.6% | 1% | -1% | 36.6% | 0% | -5% | 78.8% (active) | 16% | 16% | 41%
CC(=O)Oc1ccc2c(c1)CCC1C2CCC2(C)C1CCC21CO1 (configuration not stated) | -4% | 60% | 89.7% (active) | -6% | 18% | 28.6% | -3% | 54% | 73.4% (active) | 1% | 11% | 52.2% | 3% | 44% | 83% (active) | -6% | 29% | 66.7%
CC(N1CCOCC1)C(O)(c1ccccc1)c1ccccn1 (configuration not stated) | 3% | 10% | -19.4% | -1% | -15% | -35.9% | -4% | -15% | -32.6% | 24% | -1% | 60.2% | -2% | -15% | -42.4% | 4% | 19% | 2.75%
